This is one part of a sample in which hits are shown more often than they occur.
LmPK inh – LmPK (Leishmania mexicana) enzyme inhibition; Potency, µM (titrated, usually from 57.5 µM), hits mostly inhibitors; Q27686; AID 1721; purified LmPK, Kinase-Glo ATP luminescence, 1 h; 290,000 tested, 0.37% active
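Screened at intermediate enzyme activity to detect both inhibitors and activators: LmPK at 0.1 nM, with a 0.5 nM enzyme column as activation reference. PEP 0.5 mM, ADP 0.1 mM; ATP detected by luminescence after 1 h.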
Sm TGR block – S. mansoni TGR enzyme inhibition; Q962Y6; purified TGR, DTNB reduction, TNB absorbance 405 nm; Potency, µM (series often up to 114 µM), usual class: inhibitors; 360,000 tested, 3% active; note: nearly all actives have a fitted effect of over 60% in size
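TGR 20 nM + NADPH 100 uM (dispensed conc.), cpd preinc 15 min RT; start with NADPH (500 uM addition) then DTNB (15 mM addition). Kinetic TNB absorbance, 405 nm filter. Four-parameter Hill fit across titration.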
TbPYK inhibitor – inhibitors of Trypanosoma brucei pyruvate kinase | TbPYK enzyme, Kinase-Glo Plus ATP luminescence, 45 min | Potency, µM (top dose mostly 76.8 µM), actives largely listed as inhibitors | 410,000 tested, 0.12% active | AID 624173; note: nearly all actives have a fitted effect of over 50% in size
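Enzyme and substrate buffer are dispensed first and compound is pin-transferred. ADP at 130 uM final then starts the reaction, which runs 45 min at room temperature. Detection reagent is added for 10 min before luminescence is imaged.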
CHX counter – counter-screen for Shiga toxin inhibitors: cycloheximide protein synthesis inhibition; cell reporter, cycloheximide protein synthesis inhibition counterscreen; max response, %; 300,000 tested, 12% active; in the data active = max response mostly above about 13%, no sharp cut-off; inactive = mostly below about 14%; note: read at 38.3 µM for the half of the compounds with a filed dose
FBPA Giardia inh – inhibitors of Giardia lamblia fructose-1,6-bisphosphate aldolase. A8B2U2. purified Giardia FBPA. Potency, µM (highest dose often 59.6 µM), usual class: inhibitors. 290,000 tested, 0.71% active. AID 2451; note: nearly all actives have a fitted effect of over 55% in size
Target sequence (A8B2U2 whole entry, looked up): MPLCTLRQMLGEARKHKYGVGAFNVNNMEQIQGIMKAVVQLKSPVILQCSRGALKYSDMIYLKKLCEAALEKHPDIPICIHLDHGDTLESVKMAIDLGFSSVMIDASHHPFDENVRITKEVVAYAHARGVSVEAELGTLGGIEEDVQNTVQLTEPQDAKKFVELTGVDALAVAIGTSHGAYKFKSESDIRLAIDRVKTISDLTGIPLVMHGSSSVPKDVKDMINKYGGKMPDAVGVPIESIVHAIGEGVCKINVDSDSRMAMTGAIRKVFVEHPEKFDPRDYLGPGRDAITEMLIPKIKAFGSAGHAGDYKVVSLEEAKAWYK
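40 nM FBPA preincubated 10 min at RT with compound (up to 57.5 uM final), then substrate plus GAPDH/TPI/NAD/arsenate coupling and diaphorase/resazurin added. Fluorescence read after 20 min at RT, 525/598 nm.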
Shiga inhibitor – inhibitors of Shiga toxin in Vero cells | Vero cells, Shiga toxin protein synthesis inhibition reporter | inhibition, % at 38.7 µM | 290,000 tested, 9.2% active | AID 2315; in the data active = inhibition mostly above about 28%, no sharp cut-off; inactive = mostly below about 43%
Each line names hits and unclear results; the compound was inactive in the other large screens. Unless noted, calls come from the whole dose curve; as a rule, active = well fitted curve in the direction sought with a large enough effect; inconclusive = small, poorly fitted or top-dose-only effect, or another doubt; inactive = no such curve, though single readings can be large; an effect the other way counts as inactive or inconclusive.

CCCNC(=O)c1ccc2c(c1)N=C(CCC)c1ccccc1S2	none (no result: LmPK inh, CHX counter, FBPA Giardia inh, Shiga inhibitor)
O=C(CNS(=O)(=O)c1ccc(Br)s1)Nc1ccc2c(c1)OCCO2	CHX counter 32
COc1ncc2nc(CCc3ccccc3)c(=O)n(C3CC3)c2n1	none (no result: LmPK inh, Sm TGR block, CHX counter, Shiga inhibitor)
Cc1ccc(C(=O)O)cc1-n1c(C)ccc1-c1ccccc1	Sm TGR block 31.6µM (no result: LmPK inh, CHX counter, FBPA Giardia inh, Shiga inhibitor)
O=c1c2ccccc2nnn1CSc1ncnc2ccccc12	none
O=C(NCCc1ccccn1)c1cccc(S(=O)(=O)N2CCc3ccccc32)c1	Sm TGR block 39.8µM
COc1ccc(NC(=O)c2cc(-c3cc(C)ccc3O)n[nH]2)cc1Cl	none
CCOC(=O)c1sc2nc(CC(=O)OC)nc(NCc3ccco3)c2c1C	Sm TGR block 44.7µM
CN(C)S(=O)(=O)c1ccc(C(=O)Nc2nc(-c3cc4ccccc4o3)cs2)cc1	none
COc1cc(C(=O)N/N=C/c2coc3ccccc3c2=O)cc(OC)c1OC	Sm TGR block 45µM
O=C(Nc1nnc(Cc2ccc(Cl)cc2)s1)c1cccs1	none
COc1cc(/C=N/N2C(C)CCCC2C)cc(Br)c1O (stereo unspecified)	none
Cc1ccc2cc(CN(CCCN3CCOCC3)C(c3nnnn3Cc3ccco3)C(C)C)c(=O)[nH]c2c1C (stereo unspecified)	none (no result: LmPK inh, Sm TGR block, CHX counter, FBPA Giardia inh, Shiga inhibitor)
Nc1ccc(N=Nc2ccccc2O)c(N)c1	none (no result: LmPK inh, Sm TGR block, CHX counter, FBPA Giardia inh, Shiga inhibitor)
O=C(N/N=C/c1cnc(N2CCOCC2)s1)c1ccccc1	CHX counter 20 (no result: Sm TGR block)
Cc1ccc(C(=O)NCc2ccc3c(c2)OCO3)cc1Cl	CHX counter 18
CSc1ccc(CNc2ccccc2)cc1	CHX counter 29, Shiga inhibitor 61 (no result: TbPYK inhibitor)
Nc1nnn(CC(=O)N/N=C/C=C/c2ccccc2)n1	CHX counter 21, Shiga inhibitor 58
CC1(C(=O)OCC(=O)Nc2ccc(C(N)=O)cc2)CC1(Cl)Cl (stereo unspecified)	none
COc1cccc(CSCC(=O)NCCc2ccccc2)c1OC	none
Cn1c(=O)cc(OCC(=O)N2CCN(c3ccc(F)cc3)CC2)c2ccccc21	none (no result: LmPK inh, CHX counter, FBPA Giardia inh, Shiga inhibitor)
COc1ccc(-n2nc3c(c2NC(=O)CCCCl)CSC3)cc1	CHX counter 16
COc1ccc(C(=O)Nc2ccc(OC)c(OC)c2)cc1	CHX counter 33.1, Shiga inhibitor 62.5
COC(=O)c1cc2c(N)c(C(=O)c3ccccc3)sc2nc1C(OC)OC	CHX counter 24.1
N#Cc1ccc(NC(=O)c2cc(-c3cccc(Cl)c3)on2)cc1	none (no result: LmPK inh, CHX counter, FBPA Giardia inh, Shiga inhibitor)
O=c1oc(-c2cccs2)nc2ccccc12	none
CC(C)(C)c1ccc2c(c1)C(=O)c1ccccc1C2=O	LmPK inh inconclusive, CHX counter 32.3, Shiga inhibitor 77.3
O=c1c2ccccc2nnn1CSc1ccccc1F	LmPK inh inconclusive, CHX counter 63, Shiga inhibitor 55
Cc1cccc(NC(=O)C(Cc2ccccc2)NS(=O)(=O)c2ccc3c(c2)c(=O)n(C)c(=O)n3C)c1 (stereo unspecified)	none (no result: LmPK inh, CHX counter, FBPA Giardia inh, Shiga inhibitor)
CCSc1nnc(NC(=O)C2CC2c2ccccc2)s1 (stereo unspecified)	none
COc1ccc(-n2c(=O)c(-c3cccs3)nc3cnc(N4CCN(C)CC4)nc32)cc1	none (no result: LmPK inh, Sm TGR block, TbPYK inhibitor, CHX counter, Shiga inhibitor)
COc1ccc(-n2c(CCC(=O)O)ccc2-c2ccccc2)c(OC)c1	Sm TGR block 8.9µM (no result: LmPK inh, CHX counter, FBPA Giardia inh, Shiga inhibitor)
CCn1cc(C(=O)N(C)Cc2ccccc2)c(=O)c2cc(S(=O)(=O)N3CCCCC3)ccc21	none (no result: LmPK inh, CHX counter, FBPA Giardia inh, Shiga inhibitor)
O=C(O)COc1ccc2c(c1)O/C(=C\c1ccco1)C2=O	Sm TGR block 22µM
CCOc1ccc(S(=O)(=O)N2CCC(C(=O)NCc3ccncc3)CC2)cc1	none
COC(=O)C1=C(C)N(c2cccc(OC)c2)C(=O)/C1=C\c1ccco1	Sm TGR block 35µM, CHX counter 17
COc1cccc(C2CC(=O)Nc3c2c(=O)[nH]c2nc4ccccc4n32)c1 (stereo unspecified)	none (no result: LmPK inh, CHX counter, FBPA Giardia inh, Shiga inhibitor)
Oc1ccccc1C1=Nc2nc3ccccc3n2C(c2ccccc2)C1 (stereo unspecified)	Sm TGR block 10µM, CHX counter 49, Shiga inhibitor 84
CC[C@]1(C(=O)OC)[C@H]2C(=O)N(C)C(=O)[C@H]2[C@H]2CN=C(SCc3ccc(C)cc3)N21	none (no result: LmPK inh, Sm TGR block, CHX counter, FBPA Giardia inh, Shiga inhibitor)
CCC1(c2ccc(Cl)cc2)NC(=O)N(CC(=O)N2CCN(C(=O)c3ccco3)CC2)C1=O (stereo unspecified)	none (no result: LmPK inh, Sm TGR block, CHX counter, FBPA Giardia inh, Shiga inhibitor)
O=C(CSc1ccccc1)NCCc1ccccc1	CHX counter 36.6, Shiga inhibitor 43.9
CCSc1nc(-c2ccc(OC)cc2)nc2c1Cc1c(CO)cnc(C)c1O2	none (no result: LmPK inh, CHX counter, FBPA Giardia inh, Shiga inhibitor)
N/C(=N\OC(=O)c1ccc2c(c1)OCO2)c1cccnc1	LmPK inh 25µM, CHX counter 21, Shiga inhibitor 58
COc1cc(/C=C/C(=O)NC(C)C2CC3CCC2C3)cc(OC)c1OC (stereo unspecified)	CHX counter 19, Shiga inhibitor 101

Screens as filed in PubChem BioAssay.
